# The sample as a whole holds a higher share of the strongest signals than the screen did.
# B1: RBMC2 (Vibrio cholerae) (protein)
# chain: KISVRSGFAIDAIGASASTLVGGTGGNLNAAVNVKDIKAIDLTWGKYYWGGYHLLALDFRMSNGSVISMGSKNYAYSKQTERFTVPAGSRIKGIKAWTAGWLLDGVQFELA
# Experiments:
# Assay in all cases: glycan array binding signal (z-score within array); higher = stronger binding
# Details in all cases: glycan notation: IUPAC condensed, linker removed
# [1] = target: Fuc(a1-2)Gal(b1-4)GlcNAc(b1-2)Man(a1-3)[Fuc(a1-2)Gal(b1-4)GlcNAc(b1-2)Man(a1-6)]Man(b1-4)GlcNAc(b1-4)GlcNAc
# Outline: (§1)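 The binding signal is a Z-score computed within each array and averaged over linkers. Arrays of the same protein sequence at different concentrations or buffers were also averaged together. Data originate from 3228 arrays in the Consortium for Functional Glycomics database, kept only where the protein sequence was available.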
# [2] = target: Fuc(a1-2)Gal(b1-4)GlcNAc(b1-2)[Fuc(a1-2)Gal(b1-4)GlcNAc(b1-4)]Man(a1-3)[Fuc(a1-2)Gal(b1-4)GlcNAc(b1-2)Man(a1-6)]Man(b1-4)GlcNAc(b1-4)GlcNAc
# Outline: as §1
# [3] = target: Fuc(a1-2)Gal(b1-4)GlcNAc(b1-3)Gal(b1-4)GlcNAc(b1-2)Man(a1-3)[Fuc(a1-2)Gal(b1-4)GlcNAc(b1-3)Gal(b1-4)GlcNAc(b1-2)Man(a1-6)]Man(b1-4)GlcNAc(b1-4)GlcNAc
# Outline: as §1
# [4] = target: Fuc(a1-2)Gal(b1-4)[Fuc(a1-3)]GlcNAc(b1-3)Gal(b1-4)[Fuc(a1-3)]GlcNAc(b1-3)Gal(b1-4)[Fuc(a1-3)]GlcNAc
# Outline: as §1
# [5] = target: Fuc(a1-2)Gal6S(b1-3)GlcNAc6S
# Outline: as §1
# [6] = target: Fuc(a1-2)[GalNAc(a1-3)]Gal(b1-4)GlcNAc(b1-3)Gal(b1-4)GlcNAc
# Outline: as §1
# [7] = target: Fuc(a1-2)[GalNAc(a1-3)]Gal(b1-4)GlcNAc(b1-3)GalNAc
# Outline: as §1
# [8] = target: Fuc(a1-2)[GalNAc(a1-3)]Gal(b1-4)[Fuc(a1-3)]GlcNAc
# Outline: as §1
# [9] = target: Fuc(a1-3)[GalNAc(b1-4)]GlcNAc
# Outline: as §1
# [10] = target: Gal(a1-3)Gal(b1-4)GlcNAc(b1-2)Man(a1-3)[Gal(a1-3)Gal(b1-4)GlcNAc(b1-2)Man(a1-6)]Man(b1-4)GlcNAc(b1-4)GlcNAc
# Outline: as §1
# Gal(a1-3)GalNAc = target: Gal(a1-3)GalNAc
# Outline: as §1
# [11] = target: Gal(a1-4)Gal(b1-4)GlcNAc(b1-2)Man(a1-3)[Gal(a1-4)Gal(b1-4)GlcNAc(b1-2)Man(a1-6)]Man(b1-4)GlcNAc(b1-4)GlcNAc
# Outline: as §1
# [12] = target: Gal(b1-3)GalNAc(a1-3)[Fuc(a1-2)]Gal(b1-4)GlcNAc
# Outline: as §1
# [13] = target: Gal(b1-3)GlcNAc(a1-3)Gal(b1-4)GlcNAc
# Outline: as §1
# [14] = target: Gal(b1-3)GlcNAc(b1-2)Man(a1-3)[Gal(b1-3)GlcNAc(b1-2)Man(a1-6)]Man(b1-4)GlcNAc(b1-4)GlcNAc
# Outline: as §1
# [15] = target: Gal(b1-4)GlcNAc(a1-6)Gal(b1-4)GlcNAc
# Outline: as §1
# [16] = target: Gal(b1-4)GlcNAc(b1-2)Man(a1-3)[Gal(b1-4)GlcNAc(b1-2)Man(a1-6)]Man(b1-4)GlcNAc(b1-4)GlcNAc
# Outline: as §1
# [17] = target: Gal(b1-4)GlcNAc(b1-2)[Gal(b1-4)GlcNAc(b1-6)]Man(a1-6)[Gal(b1-4)GlcNAc(b1-2)Man(a1-3)]Man(b1-4)GlcNAc(b1-4)[Fuc(a1-6)]GlcNAc
# Outline: as §1
# [18] = target: Gal(b1-4)GlcNAc(b1-3)Gal(b1-4)GlcNAc
# Outline: as §1
# [19] = target: Gal(b1-4)GlcNAc(b1-3)Gal(b1-4)GlcNAc(b1-2)[Gal(b1-4)GlcNAc(b1-3)Gal(b1-4)GlcNAc(b1-6)]Man(a1-6)[Gal(b1-4)GlcNAc(b1-3)Gal(b1-4)GlcNAc(b1-2)Man(a1-3)]Man(b1-4)GlcNAc(b1-4)GlcNAc
# Outline: as §1
# [20] = target: Gal(b1-4)GlcNAc(b1-3)Gal(b1-4)GlcNAc(b1-3)Gal(b1-4)GlcNAc
# Outline: as §1
# [21] = target: Gal(b1-4)GlcNAc(b1-3)Gal(b1-4)GlcNAc(b1-3)GalNAc
# Outline: as §1
# [22] = target: Gal(b1-4)GlcNAc(b1-3)Gal(b1-4)GlcNAc(b1-3)[Gal(b1-4)GlcNAc(b1-3)Gal(b1-4)GlcNAc(b1-6)]GalNAc
# Outline: as §1
# [23] = target: Gal3S(b1-3)[Fuc(a1-4)]GlcNAc
# Outline: as §1
binder,measurement,setting,value
B1,glycan array binding signal (z-score),[1],1.19
same,glycan array binding signal (z-score),[2],0.016
same,glycan array binding signal (z-score),[3],3.69
same,glycan array binding signal (z-score),[4],-0.273
same,glycan array binding signal (z-score),[5],-0.121
same,glycan array binding signal (z-score),[6],-0.171
same,glycan array binding signal (z-score),[7],-0.327
same,glycan array binding signal (z-score),[8],-0.4
same,glycan array binding signal (z-score),[9],-0.311
same,glycan array binding signal (z-score),[10],3.79
same,glycan array binding signal (z-score),Gal(a1-3)GalNAc,-0.276
same,glycan array binding signal (z-score),[11],4.07
same,glycan array binding signal (z-score),[12],-0.258
same,glycan array binding signal (z-score),[13],-0.3
same,glycan array binding signal (z-score),[14],3.3
same,glycan array binding signal (z-score),[15],-0.466
same,glycan array binding signal (z-score),[16],-0.184
same,glycan array binding signal (z-score),[17],0.211
same,glycan array binding signal (z-score),[18],-0.235
same,glycan array binding signal (z-score),[19],-0.097
same,glycan array binding signal (z-score),[20],-0.368
same,glycan array binding signal (z-score),[21],-0.363
same,glycan array binding signal (z-score),[22],-0.254
same,glycan array binding signal (z-score),[23],-0.327
